Results as given in PubChem BioAssay.
Active and inactive are the calls of the source. Unless noted, no rule for the calls is given here.

Assays:
[1] = anti-His antibody binders, primary screen, artefact control for SMM control protein annotation, biochemical, small-molecule microarray, 635 nm fluorescence (AID 1128); conditions: anti-His Alexa647 antibody binding, higher = more signal;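 also: score merges feature fluorescence with signal-to-noise for each printed compound spot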
[2] = tested on: Human papillomavirus type 1a E7 protein (residues 1-88); assay: HPV1a E7 small-molecule binders, primary screen, biochemical, small-molecule microarray, residues 1-88, 635 nm (AID 1129); conditions: small-molecule microarray binding, fluorescence 635 nm; higher = more signal
[3] = target: Focal adhesion kinase 1 (Homo sapiens) (UniProt Q05397); assay: small-molecule microarray binders of FAK, primary screen, biochemical, 635/667 nm fluorescence, BSA, DTT (AID 1130); conditions: PTK2 binding, 635 nm fluorescence, higher = more signal;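 also: composite of spot emission at 667 nm and signal to noise over triplicate slides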
Sequence of Focal adhesion kinase 1 (Homo sapiens) (Q05397 whole entry, looked up): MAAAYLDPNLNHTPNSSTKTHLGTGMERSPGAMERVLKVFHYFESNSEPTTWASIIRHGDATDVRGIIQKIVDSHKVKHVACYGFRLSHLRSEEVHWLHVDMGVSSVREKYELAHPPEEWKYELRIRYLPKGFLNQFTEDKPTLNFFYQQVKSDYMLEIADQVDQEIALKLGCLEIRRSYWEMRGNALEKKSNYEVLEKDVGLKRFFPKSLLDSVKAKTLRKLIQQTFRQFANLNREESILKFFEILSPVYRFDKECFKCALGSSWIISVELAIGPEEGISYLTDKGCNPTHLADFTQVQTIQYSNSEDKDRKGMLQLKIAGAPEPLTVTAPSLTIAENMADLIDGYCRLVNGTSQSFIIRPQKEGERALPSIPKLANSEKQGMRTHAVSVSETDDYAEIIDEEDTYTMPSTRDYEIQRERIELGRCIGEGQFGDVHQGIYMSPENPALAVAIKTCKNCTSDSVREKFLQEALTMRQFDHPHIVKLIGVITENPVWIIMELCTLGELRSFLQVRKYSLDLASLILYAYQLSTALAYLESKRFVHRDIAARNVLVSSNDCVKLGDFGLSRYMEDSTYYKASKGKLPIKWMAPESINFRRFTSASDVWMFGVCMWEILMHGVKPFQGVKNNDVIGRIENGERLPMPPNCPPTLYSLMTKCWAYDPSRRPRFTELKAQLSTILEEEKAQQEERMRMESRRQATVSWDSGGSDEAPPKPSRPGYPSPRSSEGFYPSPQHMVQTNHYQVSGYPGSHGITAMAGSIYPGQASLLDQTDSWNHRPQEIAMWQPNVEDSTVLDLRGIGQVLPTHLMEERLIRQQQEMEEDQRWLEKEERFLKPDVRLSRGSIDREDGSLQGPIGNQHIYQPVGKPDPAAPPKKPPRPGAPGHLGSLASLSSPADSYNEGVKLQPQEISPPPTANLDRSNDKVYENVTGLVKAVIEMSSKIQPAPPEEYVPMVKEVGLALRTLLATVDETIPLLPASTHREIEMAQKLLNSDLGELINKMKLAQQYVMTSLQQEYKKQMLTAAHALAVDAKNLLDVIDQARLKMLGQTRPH

[4] = tested on: Fibrinogen (Alexa647-labelled); assay: fibrinogen binders on compound microarrays, profiling panel, artefact control for SMM control-protein annotation, biochemical, small-molecule microarray, 635/667 nm fluorescence (AID 1131); conditions: fibrinogen-A647 binding fluorescence, higher = more signal;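 also: z-score merges 667 nm fluorescence with per-spot signal-to-noise over triplicate slides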
[5] = target: Follistatin (Homo sapiens) (UniProt P19883); assay: follistatin binders on small-molecule microarrays, primary screen, biochemical, small-molecule microarray, 635/667 nm fluorescence (AID 1132); conditions: FST binding, 635 nm fluorescence, higher = more signal
Sequence of Follistatin (Homo sapiens) (P19883 whole entry, looked up): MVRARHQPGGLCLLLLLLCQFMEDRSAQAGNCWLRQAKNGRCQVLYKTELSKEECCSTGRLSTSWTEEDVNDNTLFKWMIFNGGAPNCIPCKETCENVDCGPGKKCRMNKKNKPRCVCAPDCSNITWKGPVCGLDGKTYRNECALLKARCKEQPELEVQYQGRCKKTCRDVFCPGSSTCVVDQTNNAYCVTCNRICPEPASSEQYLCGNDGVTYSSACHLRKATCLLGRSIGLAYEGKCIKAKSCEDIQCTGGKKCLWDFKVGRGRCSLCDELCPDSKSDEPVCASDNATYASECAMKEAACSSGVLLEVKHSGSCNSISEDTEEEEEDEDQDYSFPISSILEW

[6] = target: Fibroblast growth factor 2 (Homo sapiens) (UniProt P09038); assay: FGF2 binders on small-molecule microarrays, primary screen, biochemical, small-molecule microarray, 635/667 nm fluorescence (AID 1133); conditions: small-molecule microarray binding, FGF2, fluorescence 635/667; higher = more signal
Sequence of Fibroblast growth factor 2 (Homo sapiens) (P09038 whole entry, looked up): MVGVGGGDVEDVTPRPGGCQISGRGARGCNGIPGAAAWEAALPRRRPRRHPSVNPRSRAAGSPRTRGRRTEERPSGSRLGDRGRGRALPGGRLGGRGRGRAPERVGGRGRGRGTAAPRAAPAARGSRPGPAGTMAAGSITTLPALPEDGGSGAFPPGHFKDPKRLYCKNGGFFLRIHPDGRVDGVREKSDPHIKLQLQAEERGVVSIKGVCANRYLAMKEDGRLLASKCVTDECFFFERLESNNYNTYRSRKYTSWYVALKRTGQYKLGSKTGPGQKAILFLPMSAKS

[7] = mitochondrial membrane potential change in A549 cells, profiling panel, cell-based, JC-1 fluorescence, basal, 24 h, 100 nL (AID 1138); conditions: higher = more signal;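 also: A549 lung adenocarcinoma cells under basal conditions with no added stimulus; test concentration not given here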
[8] = tested on: Lefty1; assay: Lefty1 binders on small-molecule microarrays, primary screen, biochemical, small-molecule microarray, 635/667 nm fluorescence (AID 1139); conditions: small-molecule microarray binding, fluorescence 635/667; higher = more signal
[9] = tested on: wheat germ agglutinin (Triticum aestivum), Alexa647-labelled; assay: wheat germ agglutinin binders on compound microarrays, profiling panel, artefact control for SMM control-protein annotation, biochemical, small-molecule microarray, 635/667 nm fluorescence (AID 1140); conditions: WGA-A647 binding, 635 nm fluorescence, higher = more signal;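 also: score merges 667 nm feature emission with signal to noise over triplicate slides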
[10] = target: Luciferin 4-monooxygenase (Photinus pyralis) (UniProt P08659); assay: firefly luciferase enzyme inhibitors, primary screen, biochemical, luminescence, purified enzyme, 2006 set (AID 1141); conditions: SteadyGlo luminescence, 30 min, higher = more signal, called active from +8 up or from −8 down;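 also: cell-free assay with purified firefly luciferase at 100 ng per well in PBS; test concentration not given here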
Sequence of Luciferin 4-monooxygenase (Photinus pyralis) (P08659 whole entry, looked up): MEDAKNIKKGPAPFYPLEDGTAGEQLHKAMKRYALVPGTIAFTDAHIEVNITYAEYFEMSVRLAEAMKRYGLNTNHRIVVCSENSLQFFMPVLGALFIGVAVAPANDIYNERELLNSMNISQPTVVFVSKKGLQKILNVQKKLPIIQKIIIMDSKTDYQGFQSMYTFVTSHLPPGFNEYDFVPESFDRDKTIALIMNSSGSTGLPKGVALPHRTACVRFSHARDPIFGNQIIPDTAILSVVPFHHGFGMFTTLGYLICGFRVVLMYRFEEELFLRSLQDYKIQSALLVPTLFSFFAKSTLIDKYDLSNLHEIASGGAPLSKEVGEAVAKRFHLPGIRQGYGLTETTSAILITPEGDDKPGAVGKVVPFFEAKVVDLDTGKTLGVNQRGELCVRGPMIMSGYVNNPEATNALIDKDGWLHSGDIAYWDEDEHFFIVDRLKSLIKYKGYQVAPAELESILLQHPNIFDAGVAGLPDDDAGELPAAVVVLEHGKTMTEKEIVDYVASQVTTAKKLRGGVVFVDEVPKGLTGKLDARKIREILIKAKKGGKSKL

[11] = tested on: Wnt5a (protein binding on small-molecule microarray); assay: Wnt5a binders on small-molecule microarray, primary screen, biophysical, 635/667 nm fluorescence (AID 1142); conditions: 635 nm fluorescence, higher = more signal;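 also: fluorescence read at 667 nm with signal to noise per printed feature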
[12] = cell viability in Huh7 cells, primary screen, cytotoxicity control for HCV replication inhibitor project, CellTiter-Glo luminescence, basal, 48 h (AID 1143); conditions: Huh7 HCV replicon, higher = more signal, called active from +8 up or from −8 down;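 also: Huh7 hepatoma cells carrying a hepatitis C replication reporter with no stimulus; test concentration not given here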
[13] = P. aeruginosa biofilm formation inhibitors, primary screen, PAO1 strain, BacTiter-Glo luminescence, LB-PBS (AID 1144); conditions: 12 h, higher = more signal
[14] = CREB reporter modulators without forskolin, primary screen, cell-based, PC12, CRE-LacZ reporter, unstimulated (AID 1145); conditions: no forskolin, luminescence, 4.5 h, higher = more signal, called active from +8 up or from −8 down
[15] = CREB reporter modulators under forskolin, primary screen, cell-based, PC12, CRE-LacZ reporter, forskolin-stimulated (AID 1146); conditions: luminescence, 4.5 h, higher = more signal, called active from +8 up or from −8 down;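 also: PC12 cells with 6xCRE LacZ reporter stimulated by forskolin 10 µM; beta-galactosidase reporter signal reflecting CREB driven transcription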
[16] = target: Streptavidin (Streptomyces avidinii) (UniProt P22629); assay: streptavidin binders on small-molecule microarray, primary screen, artefact control for SMM compound annotation, biophysical, 635/667 nm fluorescence (AID 1147); conditions: streptavidin binding, higher = more signal;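 also: signal reflects streptavidin binding to arrayed compounds as a control protein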
Sequence of Streptavidin (Streptomyces avidinii) (P22629 whole entry, looked up): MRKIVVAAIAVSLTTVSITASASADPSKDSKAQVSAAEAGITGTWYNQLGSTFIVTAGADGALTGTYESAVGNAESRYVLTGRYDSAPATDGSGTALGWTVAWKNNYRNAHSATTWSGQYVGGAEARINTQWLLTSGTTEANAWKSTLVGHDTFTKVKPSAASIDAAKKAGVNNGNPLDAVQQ

[17] = small-molecule binders of probe aInhba, primary screen, biochemical, small-molecule microarray, 635/667 nm fluorescence (AID 1148); conditions: higher = more signal;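 also: score merges 667nm spot fluorescence with signal-to-noise for antibody binding to printed compounds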
[18] = target: Torsin-1A (Homo sapiens) (UniProt O14656); assay: torsin A binders from cell lysate, primary screen, small-molecule microarray, wild-type, 635/667 nm (AID 1149); conditions: COS7 hTOR1A-WT lysate, 635 nm fluorescence, higher = more signal
Sequence of Torsin-1A (Homo sapiens) (O14656 whole entry, looked up): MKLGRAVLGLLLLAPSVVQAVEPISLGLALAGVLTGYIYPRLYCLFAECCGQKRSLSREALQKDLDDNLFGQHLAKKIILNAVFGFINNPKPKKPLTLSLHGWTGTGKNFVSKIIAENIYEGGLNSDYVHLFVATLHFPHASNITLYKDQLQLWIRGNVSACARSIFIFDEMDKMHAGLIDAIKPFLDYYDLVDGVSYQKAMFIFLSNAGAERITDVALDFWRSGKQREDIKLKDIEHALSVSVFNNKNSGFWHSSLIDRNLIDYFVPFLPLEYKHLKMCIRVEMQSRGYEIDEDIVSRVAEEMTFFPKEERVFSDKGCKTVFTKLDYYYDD

[19] = target: Torsin-1A (Homo sapiens) (UniProt O14656); assay: small-molecule binders of mutant TOR1A in lysate, primary screen, cell lysate, small-molecule microarray, COS7 lysate, 635/667 nm fluorescence (AID 1150); conditions: COS7 hTOR1A mutant lysate, 635 nm fluorescence, higher = more signal;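 also: score pools 667 nm emission and signal to noise measuring lysate protein binding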
[20] = tested on: Sonic hedgehog protein (Shh); assay: small-molecule binders of Shh protein, primary screen, biochemical, small-molecule microarray, 635/667 nm fluorescence (AID 1151); conditions: small-molecule microarray binding, 635 nm fluorescence; higher = more signal;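 also: Shh protein binding to compounds spotted on small-molecule microarray slides; score combines spot fluorescence intensity with signal-to-noise across triplicate slides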

SMILES | composite z-score [1] | composite z-score [2] | composite z-score [3] | composite z-score [4] | composite z-score [5] | composite z-score [6] | z-score [7] | composite z-score [8] | composite z-score [9] | z-score [10] | composite z-score [11] | z-score [12] | z-score [13] | z-score [14] | z-score [15] | composite z-score [16] | composite z-score [17] | composite z-score [18] | composite z-score [19] | composite z-score [20]
O=C1O[C@H](c2ccccc2)[C@H](c2ccccc2)N2[C@H]1[C@@H](C(=O)Nc1nc3ccccc3s1)[C@]1(C(=O)Nc3ccc(C#CC4=CCCCC4)cc31)[C@H]2c1ccc(O)cc1 | 0.41 | 1.18 | -0.145 | 0.921 | 1.12 | 0.355 | -1.83 | 0.844 | 0.191 | 0.128 (inactive) | 0.357 | -4.09 (inactive) | -0.922 (inactive) | -0.671 (inactive) | 0.0225 (inactive) | 1.24 | -0.103 | -0.253 | 0.335 | 1
CN(C)C(=O)[C@]1(CCS(=O)(=O)c2ccccc2)N=C(c2ccc(OCCCO)cc2)O[C@@H]1c1ccccc1 | 1.57 | 1.26 | 1.23 | 1 | 1.29 | 0.345 | 0.17 | 0.476 | -0.0414 | 0.396 (inactive) | 0.995 | -2.87 (inactive) | -1.52 (inactive) | 1.42 (inactive) | 1.1 (inactive) | 1.22 | 0.204 | 0.957 | 0.831 | -0.707
CN1C(=O)C2C=CC(C(O)c3cc(C(F)(F)F)cc(C(F)(F)F)c3)N(Nc3ccccc3)C2C1=O (stereo not given) | 0.581 | 0.737 | 0.99 | -0.35 | -0.101 | -0.419 | 0.587 | 0.302 | 0.225 | 0.787 (inactive) | -0.253 | -0.73 (inactive) | 0.329 (inactive) | 0.626 (inactive) | -0.0455 (inactive) | 0.0416 | -0.128 | -1.74 | 1.13 | -0.145
CC1CC/C=C\[C@H]2OC34C=CCN(CCN5CCOCC5)C(=O)[C@H]3N(C(C)CO)C(=O)[C@@H]4C2C(=O)O1 (stereo not given in full) | -0.172 | -1.04 | -0.421 | -1.99 | 0.446 | -0.439 | 0.224 | 0.582 | -0.928 | -1.39 (inactive) | -0.409 | 0.181 (inactive) | 0.156 (inactive) | -0.0778 (inactive) | -0.0178 (inactive) | -1.16 | -0.0933 | -1.72 | -1.58 | 1.41
O=C1NC(=O)C2C1C=CC(C(O)c1ccccn1)N2Nc1ccc(Cl)cc1Cl (stereo not given) | 0.713 | 0.676 | 0.473 | 0.717 | 0.101 | 0.0367 | 1.07 | 0.181 | 1.11 | 0.237 (inactive) | 0.0314 | 0.203 (inactive) | -0.595 (inactive) | 0.0535 (inactive) | -0.0259 (inactive) | 1.16 | -0.101 | -0.117 | 0.175 | -0.517
COc1ccc(C(=O)Nc2cccc(CN3C(=O)[C@@]4(O[C@@H](CC(=O)N(CCO)Cc5ccccc5)[C@H]([Si](C)(C)c5ccc(OC)cc5)[C@H]4C)c4ccccc43)c2)cc1 | 0.696 | 1.01 | 0.16 | 0.193 | 0.99 | 1.08 | -0.106 | 1.18 | 0.289 | -1.75 (inactive) | -0.198 | -4.44 (inactive) | -0.244 (inactive) | 3.3 (inactive) | -0.76 (inactive) | -0.503 | -0.101 | 0.479 | 1.16 | 1.51
O=c1cccc(-c2ccc(F)cc2)o1 | 0.198 | 0.734 | 0.111 | -0.191 | 0.456 | 0.898 | -0.0822 | 0.571 | 0.62 | 1.73 (inactive) | 0.0405 | 0.0779 (inactive) | -0.291 (inactive) | -0.433 (inactive) | 1.01 (inactive) | 0.386 | 0.179 | 0.309 | 0.0586 | 0.559
C=CCOC(=O)[C@H]1[C@@H]2C(=O)O[C@@H](c3ccccc3)[C@@H](c3ccccc3)N2[C@@H](c2ccc(OCCOC(=O)[C@H]3C[C@H]4C(=O)N[C@@H](CCCCNC(C)=O)C(=O)N4[C@H]3c3cccc(OCCO)c3)cc2)[C@]12C(=O)Nc1ccc(I)cc12 | 1.3 | 1.15 | 0.439 | 0.808 | 1.3 | 1.68 | -1.46 | 1.55 | 0.0811 | -0.33 (inactive) | 1.28 | -2.16 (inactive) | 0.437 (inactive) | 0.557 (inactive) | 0.133 (inactive) | 0.0123 | -0.431 | 0.96 | 0.763 | 2.46
CCCCC(=C=CC[C@H](O)c1ccc(OCCO)cc1)C[C@H](O)c1cc(Cl)cc(Cl)c1O | 0.323 | 0.606 | 0.0593 | 0.463 | 0.906 | 0.807 | 0.62 | 0.484 | 0.776 | -1.39 (inactive) | -0.223 | -0.849 (inactive) | -0.145 (inactive) | 7.85 (inactive) | -0.218 (inactive) | 0.315 | -0.15 | 0.296 | 0.51 | 0.646
COc1ccc([Si](C)(C)[C@H]2[C@H](CCO)O[C@@]3(C(=O)N(Cc4ccc(N5C(=O)c6ccccc6Oc6ccccc65)cc4)c4ccccc43)[C@@H]2C)cc1 | -0.486 | -0.76 | -0.266 | 0.348 | -1.14 | -0.968 | 1.26 | -0.865 | 0.0124 | -0.652 (inactive) | -0.154 | -5.43 (inactive) | -1.75 (inactive) | 0.222 (inactive) | -0.986 (inactive) | -0.446 | -0.0762 | -1.08 | -0.889 | 1.13
